Measles inh – inhibitors of measles virus growth in cells, primary screen, measles RdRp inhibitor project, cell-based, single point, HTS; infected Vero cells, GFP fluorescence, 64 h; stronger effect = lower value; z-score (test concentration not listed); 33,000 tested, 0.1% active; in the data active = z-score below about -3
Numbers without * were called inactive. Many of the other results were omitted from the sample, so hits are more common in it than they were.

SMILES	Measles inh
O=C(O)c1ccc(N2C(=O)C3C4C=CC(C4)C3C2=O)cc1 (configuration not stated)	0.84
COc1cc(OC)c(OC)cc1C=Nc1c(C)n(C)n(-c2ccccc2)c1=O	0.71
CCOc1ccc(NC(=O)CN2C(=O)C3C4CCC(C4)C3C2=O)cc1 (configuration not stated)	-3.2*
COc1cccc(C2CC(c3cccs3)=NN2C(C)=O)c1OC (configuration not stated)	0.15
O=C(NC1CCCC1)c1ccc2c(c1)[nH]c(=S)n1c3ccccc3nc21	-0.63
CC1CC(C)(C)NC(=S)N1CC(=O)NCCCN1CCN(c2ccccc2F)CC1 (configuration not stated)	0.07
Cc1ccc(NC(=O)C2C3NC(=S)NC2(C)Oc2ccc(Br)cc23)c(C)c1 (configuration not stated)	-3.3*
O=S(=O)(Nc1ccc(Cl)cc1)c1cnc[nH]1	-3.5*
COc1cc2c(cc1OC)C(COc1ccccc1OC)N(C(=O)c1ccc(C)c(C)c1)CC2 (configuration not stated)	-0.03
CCOc1cccc(-c2cc(C(=O)Nc3sc(C)cc3C(=O)OC)c3ccccc3n2)c1	-0.48
O=C1C2CCCCC2C(=O)N1c1ccc(NCCc2c[nH]c3ccccc23)c([N+](=O)[O-])c1 (configuration not stated)	-1.1
CCOc1ccccc1NC(=O)CN1C(=O)C2C3C=CC(C3)C2C1=O (configuration not stated)	1.3
C=CCNC(=O)c1cc2c(=O)n3ccccc3nc2n(C(C)C)c1=N	-1.7
O=C1Nc2ccccc2Oc2ccc(N=Cc3ccc([N+](=O)[O-])cc3)cc21	-0.16
Cc1n[nH]c(C)c1S(=O)(=O)N1CCC(C(=O)NCc2cccs2)CC1	-0.98
Cc1ccc(Cn2c(=O)cc(C(=O)NCCC3=CCCCC3)c3ccccc32)cc1	-0.72
COc1cccc(C(=O)CC2(O)C(=O)Nc3ccc(Br)cc32)c1 (configuration not stated)	-0.12
CCCNC(=O)CCNC(=O)c1cccs1	-2
O=S(=O)(Nc1cccc(C(F)(F)F)c1)c1cnc[nH]1	0.38
O=c1c2sccc2n(Cc2ccccc2F)c(=O)n1-c1ccccc1	-0.26
O=C(NCc1ccccc1Cl)c1ccc(N2CC3CC(C2)c2cccc(=O)n2C3)c(NS(=O)(=O)c2cccc(Cl)c2)c1 (configuration not stated)	-1.8
O=C1C2C3C=CC(C3)C2C(=O)N1Cc1ccoc1 (configuration not stated)	2
CCOC(=O)CN(Cc1ccccc1F)S(=O)(=O)c1ccc(Cl)cc1	0
COc1ccc(OC)c(-n2c(=S)[nH]c3cc(C(=O)N4CCc5ccccc5C4)ccc3c2=O)c1	-0.1

Assay outcomes from PubChem.
